Here are results for 7 compounds from PubChem BioAssay (EPA / NIEHS).

Each structure is given as a SMILES string. Results filed as inconclusive are left out. Active and inactive are the calls of the source. The calls were made as follows: active = hit-call score of the fitted dose curve at least 0.9, where 1 is the maximum; inconclusive = response in the unintended direction; inactive = score below 0.9.

The nature of assay [1]: TOX21_p53_BLA_p2_viability: Viability Assessment in the Tox21 HCT-116 p53 Agonism Beta-lactamase Assay, Phase 2 (AID 2283591).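 Also: actives lower the ATP signal meaning cytotoxicity.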 The essentials: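 HCT116 p53-bla cells, 4000/well, dosed after 5 h plating (217-fold dilution of DMSO stocks) and incubated 16 h at 37C. Viability taken as cellular ATP by CellTiter-Glo luminescence after 30 min RT; signal loss marks cytotoxicity.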

Assay [2] addresses Cellular tumor antigen p53 (Homo sapiens) (UniProt P04637). In words: TOX21_p53_BLA_p2_ratio: Tox21 HCT-116 p53 Agonism Beta-lactamase Assay, Ratio, Phase 2 (AID 2283592). An outline of the steps: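 Readout: blue/green (460/530 nm) FRET emission ratio after 2 h CCF4-AM loading at room temperature, excitation 405 nm. HCT116 p53 bla cells, 16 h compound exposure at 37C, 5% CO2; agonist direction fitted against DMSO baseline.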

For assay [3] the target is unchanged. The experiment in a line: TOX21_p53_BLA_p3_ratio: Tox21 HCT-116 p53 Agonism Beta-lactamase Assay, Ratio, Phase 3 (AID 2283596). The essentials:
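Cells were seeded at 4000/well, rested 5 h at 37C, then dosed with DMSO compound solutions (217-fold dilution) for 16 h. CCF4-AM substrate was loaded for 2 h at room temperature, and the 460/530 nm emission ratio was fitted for gain of signal versus DMSO.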

The nature of assay [4]: TOX21_p53_BLA_p4_viability: Viability Assessment in the Tox21 HCT-116 p53 Agonism Beta-lactamase Assay, Phase 4 (AID 2283597).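 Also: hits lower the luminescence signal meaning cytotoxicity.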 The essentials: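 ATP content by CellTiter-Glo luminescence, 30 min RT, read after the beta-lactamase ratio step. Cells: HCT116, 4000/well, compound added after 5 h, exposure 16 h at 37C. Signal loss = reduced viability.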
For assay [5], the target named is Cellular tumor antigen p53 (Homo sapiens) (UniProt P04637). The experiment in a line: TOX21_p53_BLA_p5_ratio: Tox21 HCT-116 p53 Agonism Beta-lactamase Assay, Ratio, Phase 5 (AID 2283599). An outline of the steps:
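HCT-116 p53-bla cells (4000/well) plated 5 h, dosed with compound (217-fold DMSO dilution) for 16 h at 37 C; CCF4-AM substrate 2 h at room temperature. Activity is the 460/530 nm emission ratio (405 nm excitation), fitted in gain-of-signal direction versus DMSO.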

Assay [6] is described as follows: TOX21_p53_BLA_p5_viability: Viability Assessment in the Tox21 HCT-116 p53 Agonism Beta-lactamase Assay, Phase 5 (AID 2283600). An outline of the steps: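 ATP luminescence (CellTiter-Glo, 30 min, RT) served as the viability read-out, with loss of signal indicating cytotoxicity. Compounds in DMSO were pinned at a 217-fold dilution onto 4000 cells/well and incubated 16 h, 37C.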

The target in assay [7] is Cellular tumor antigen p53 (Homo sapiens) (UniProt P04637). The experiment in a line: TOX21_p53_BLA_p4_ratio: Tox21 HCT-116 p53 Agonism Beta-lactamase Assay, Ratio, Phase 4 (AID 2283601). The essentials: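 HCT-116 p53 beta-lactamase reporter cells (4000/well) preincubated 5 h, then compound (217-fold dilution of DMSO stock) for 16 h at 37C. CCF4-AM substrate added 2 h at room temperature; 460/530 nm emission ratio fitted upward versus DMSO.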
Chain of Cellular tumor antigen p53 (Homo sapiens) (P04637 whole entry, looked up): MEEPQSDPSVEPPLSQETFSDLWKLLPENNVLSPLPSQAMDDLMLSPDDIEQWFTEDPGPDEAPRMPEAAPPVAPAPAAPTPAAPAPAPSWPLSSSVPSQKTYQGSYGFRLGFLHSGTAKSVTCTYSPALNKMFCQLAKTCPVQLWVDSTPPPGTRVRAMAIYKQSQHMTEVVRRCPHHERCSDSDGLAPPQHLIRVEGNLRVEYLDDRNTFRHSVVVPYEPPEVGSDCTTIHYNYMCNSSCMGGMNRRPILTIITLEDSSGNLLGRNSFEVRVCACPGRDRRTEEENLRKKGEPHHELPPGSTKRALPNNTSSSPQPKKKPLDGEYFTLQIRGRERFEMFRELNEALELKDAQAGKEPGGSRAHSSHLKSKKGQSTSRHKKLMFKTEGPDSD

Regarding `CCCCOC(=O)CC`, the compound was classed as inactive in assay [1], in assay [2], in assay [3], in assay [4], in assay [5] and in assay [6].

As to `CC(C)Nc1ccccc1`, the outcome in assay [1], in assay [2], in assay [3], in assay [4], in assay [5] and in assay [6] was inactive. The result in assay [7] was inactive.

Take `CCOc1ccc2nc(N)sc2c1`: the outcome in assay [1], in assay [2], in assay [3], in assay [4], in assay [5] and in assay [6] was inactive.

With `NCCCCCC(=O)O`, the result in assay [1], in assay [2], in assay [3], in assay [4], in assay [5] and in assay [6] was inactive. Besides, the outcome in assay [7] was inactive.

Turning to `COc1ccc(OC)c(C(O)CNC(=O)CN)c1` (configuration not stated), the compound was classed as inactive in assay [1], in assay [2], in assay [3], in assay [4], in assay [5] and in assay [6]. The outcome in assay [7] was inactive.

Take `CC(C)NCC(O)c1ccc(NS(C)(=O)=O)cc1` (configuration not stated): the compound was called inactive in assay [1], in assay [2], in assay [3], in assay [4], in assay [5] and in assay [6]. Also, the outcome in assay [7] was inactive.

What is called AC50 is the midpoint of the concentration-response curve, whichever way the signal moves. For the compound `N#Cc1ccc2c(c1)N(CCCN1CCC(O)CC1)c1ccccc1S2`, the result in assay [1], in assay [3], in assay [4] and in assay [6] was inactive. Further, the AC50 was 40.4 µM (active) in assay [2], 35.4 µM (active) in assay [5] and 25.1 µM (active) in assay [7].
